Source: PubChem BioAssay
HepG2 tox = kills HepG2 cells in TGF-b inhibitor counter-screen; HepG2 CAGA-GFP viability, ATP luminescence, 18 h; AID 588856; Potency, µM (top dose mostly 46.1 µM), for the others: at the highest dose activity change, negative = cytotoxicity, actives largely listed as cytotoxic; actives 0.76% (n = 410,000)
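HepG2 CAGA-GFP cells (1000/well, DMEM with 1% FBS) received compound, then TGF-beta at 500 pg/mL final, and were incubated 18 hours at 37 degrees C. Viability was read by CellTiter-Glo luminescence. Media-only wells were set as complete cell-killing and DMSO as no toxicity.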
RORg inh = inhibitors of mouse ROR gamma transcriptional activity; AID 2551; actives 5.4% (n = 310,000); Drosophila S2 Gal4-RORgamma UAS-luciferase reporter, 20 h; P51450; Potency, µM (titrated, usually from 53.6 µM), without a hit: at the top dose activity change, negative = inhibition, most hits filed as inhibitors; also: % is scaled to controls: 0 for no effect and ±100 for the full control effect; nearly all actives have a fitted effect of over 60% in size
Target sequence (P51450 whole entry, looked up, the tested form may be a part): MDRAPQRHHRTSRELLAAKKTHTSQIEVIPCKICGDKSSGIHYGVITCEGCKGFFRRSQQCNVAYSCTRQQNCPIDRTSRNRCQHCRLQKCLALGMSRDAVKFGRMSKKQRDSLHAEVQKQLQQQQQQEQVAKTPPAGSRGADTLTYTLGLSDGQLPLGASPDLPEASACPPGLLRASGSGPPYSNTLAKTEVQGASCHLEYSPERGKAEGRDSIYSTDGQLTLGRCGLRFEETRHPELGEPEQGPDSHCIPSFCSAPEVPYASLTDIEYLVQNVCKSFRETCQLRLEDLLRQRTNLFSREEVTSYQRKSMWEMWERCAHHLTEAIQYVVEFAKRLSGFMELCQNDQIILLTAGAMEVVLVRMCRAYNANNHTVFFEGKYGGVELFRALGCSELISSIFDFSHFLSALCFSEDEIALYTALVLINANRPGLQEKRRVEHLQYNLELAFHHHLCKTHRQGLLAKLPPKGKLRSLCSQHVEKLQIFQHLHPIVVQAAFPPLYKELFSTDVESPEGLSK
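Drosophila Schneider cells stably carrying a metallothionein-driven Gal4 DBD–ROR gamma fusion and a UAS-Photinus luciferase reporter were exposed to compound for 1 hr, then induced with copper sulfate (700 uM final) for 20 hr at ambient temperature before luminescence reading.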
Gal4-VP16 FLuc = counter-screen for ROR gamma inhibitors: Gal4-VP16 reporter; Potency, µM (highest dose often 53.6 µM), for inactives: at the top dose activity, negative = inhibition, usual class: inhibitors; actives 3.5% (n = 310,000); Drosophila S2 Gal4-VP16 UAS-luciferase, luminescence, 20 h;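 also: Gal4-VP16 expression switched on by copper sulfate through the metallothionein promoter; % is scaled to controls: 0 for no effect and ±100 for the full control effect; nearly all actives have a fitted effect of over 50% in size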
TGFb SMAD3 inh = blocks TGF-b signaling; HepG2 CAGA-GFP TGF-b/SMAD3 reporter, GFP fluorescence, 18 h; TGF-beta stimulated, 500 pg/mL final; Potency, µM (series often up to 46.1 µM), inactives show at the highest dose activity, negative = inhibition, usual class: inhibitors; actives 1.2% (n = 410,000); also: % is scaled to controls: 0 for no effect and ±100 for the full control effect; nearly all actives have a fitted effect of over 65% in size
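Cell-based qHTS in HEPG2 carrying a CAGA-GFP Smad reporter; compounds added before 500 pg/mL final TGF-beta, 18 h incubation at 37 degrees C, GFP fluorescence quantified per cell by imaging cytometry.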
ATXN2 expr inh = ATXN2 expression inhibition; actives 0.72% (n = 360,000); Potency, µM (doses to about 57 µM), for inactives: at the highest dose activity change, negative = inhibition, most hits filed as inhibitors; AID 1745845; HEK-293 ATXN2-luciferase reporter, luminescence, 24 h; also: % is scaled to controls: 0 for no effect and ±100 for the full control effect; nearly all actives have a fitted effect of over 55% in size
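ATXN2-luciferase reporter cells (luciferase flanked by upstream and downstream ATXN2 gene portions) were treated 24 h at 37 °C with compounds at up to 57 uM. SteadyGlo luminescence gave expression; GF-AFC fluorescence gave viability.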
ATXN viability = viability counter-screen for ATXN expression inhibitors; Potency, µM (highest dose often 56.7 µM), hits mostly cytotoxic; AID 651635; S2 cells (HEK-293 line with an ATXN2-luciferase reporter) viability, CellTiter-Fluor protease fluorescence, 24 h; actives 0.49% (n = 400,000); also: nearly all actives have a fitted effect of over 40% in size
Numbers without * were called inactive; i = inactive; ? = inconclusive; . = no result given; [ ] = another dose, or the depositor's remark. In the library only some 6.3% were active in any assay of this set; here they are far more common. Calls follow the shape of the dose curve; as a rule, active = well fitted curve in the direction sought with a large enough effect; inconclusive = small, poorly fitted or top-dose-only effect, or another doubt; inactive = no such curve, though single readings can be large; an effect the other way counts as inactive or inconclusive. Potency is read from the fitted curve at half-maximal effect.

SMILES	HepG2 tox	RORg inh	Gal4-VP16 FLuc	TGFb SMAD3 inh	ATXN2 expr inh	ATXN viability
Cc1ccccc1S(=O)Cc1ccc(C(=O)N2CCN(c3cccc(C)c3C)CC2)o1 (stereo not drawn)	-43%	.	.	.	.	.
S=C(NC1CC2CCC1C2)N1CCN(c2cccc(Cl)c2)CC1 (stereo not drawn)	-34%	22µM*	-14%	?	0%	i
O=C(Cn1ncn2c(cc3ccccc32)c1=O)NCc1ccc(F)cc1	5%	.	.	0%	.	.
O=C(Nc1nc2ccccc2[nH]1)c1ccccc1F	2.2µM*	0.71µM*	1.8µM*	1%	2%	i
COCCNc1nc(C)nc2c1nc(-c1ccccc1)n2CCN1CCCC1	.	-9%	-11%	.	.	.
Cc1cccc(C(=O)NNC(=O)C2CCCCC2)c1O	33%	.	.	29%	.	?
Cc1ccc(C(=O)Nc2ccc(NC(=O)c3cccs3)cc2)cc1[N+](=O)[O-]	4%	-15%	-4%	-6%	-28%	i
CCOc1cc(/C=N/NC(=O)c2cccc([N+](=O)[O-])c2)ccc1OS(=O)(=O)c1ccccc1	-19%	7.9µM*	14µM*	-1%	-19%	i
COc1cc(C(=O)c2ccccc2C(=O)O)c(OC)c2c1CCCC2	0%	.	.	2%	-14%	i
Cc1ccc2nc(-c3ccc(Cl)cc3)c(Cc3cccc(Cl)c3)n2c1	.	.	.	.	?	28µM*
CC1=NN(c2ccccc2)C(=O)C1C=Nc1ccccc1O (stereo not drawn)	-39%	2µM*	4.5µM*	0%	-24%	i
CS(=O)(=O)N(CC(=O)N1CCCC1)c1cccc(C(F)(F)F)c1	1%	.	.	3%	.	i
CCCCOc1ccccc1C(=O)NNC(=S)NC(=O)c1ccccc1[N+](=O)[O-]	-12%	14µM*	?	-4%	-31%	i
CCN(CCO)CCCOc1ccc2c(Nc3cc(CC(=O)Nc4cccc(F)c4)[nH]n3)ncnc2c1	.	.	.	.	1%	.
Oc1ccc(Nc2nc(-c3ccc(Cl)cc3)nc3ccccc23)cc1	14µM*	.	.	?	.	.
CC(C)CC1C(=O)N(Cc2cn(CCC3OCCCO3)nn2)CCS(=O)(=O)N1Cc1ccc(-c2ccc(F)cc2)cc1 (stereo not drawn)	-21%	.	.	?	0%	?
COCC(=O)N1CCC2(CC1)CCN(c1cccc(-c3ccccc3)c1)CC2	.	9%	9%	.	.	.
Cc1nc2c(O)cccc2cc1CO	-23%	10µM*	?	-23%	.	i
CC(/C=C\C=C\c1ccccc1)=N\NC(=O)c1cncc(Br)c1	5%	4.5µM*	6.3µM*	-9%	.	?
O=C(c1cc2cc([N+](=O)[O-])ccc2oc1=O)N1CCOCC1	8%	5µM*	?	19%	-7%	i
NC(=O)CC(NC(=O)Cc1ccc(Cl)cc1)c1ccc(N2CCN(c3ccccn3)CC2)c([N+](=O)[O-])c1 (stereo not drawn)	-4%	-2%	1%	-19%	0%	i
CCC(=O)NC(=S)Nc1ccc(NC(=O)c2ccc(OC)cc2)cc1	2%	2%	-2%	0%	-21%	?
C(=C\c1ccnc2ccccc12)/c1ccc(N(Cc2ccccc2)Cc2ccccc2)cc1	-5%	.	.	12%	.	.
O=C(c1ccc([N+](=O)[O-])s1)N1CCN(c2ccccc2)CC1	-68%	25µM*	-18%	?	.	?
Oc1ccc(Br)cc1C1C=C(c2ccc3c(c2)OCO3)NC(c2ccc(F)c(Br)c2)N1 (stereo not drawn)	-96%	.	.	7.9µM*	.	.
SMILES	HepG2 tox	RORg inh	Gal4-VP16 FLuc	TGFb SMAD3 inh	ATXN2 expr inh	ATXN viability
CCC(CO)Oc1cc(NCc2ccc(C(C)(C)C)cc2)c2ncn(C(C)C)c2c1 (stereo not drawn)	-88%	.	.	?	?	32µM*
Nc1ncnc2c1ncn2C1OC(CO)C(O)C1N (stereo not drawn)	5%	2%	-6%	9%	-4%	i
O=C1c2ccc([N+](=O)[O-])cc2C(=O)N1c1ccc(Cl)cn1	2%	-4%	-12%	5%	-9%	.
Cc1cccc(N=C2NC(=O)/C(=C/c3cccs3)S2)c1	-20%	?	13µM*	2%	4%	i
O=C(NC(=S)Nc1ccccc1)c1cc(-c2ccccc2)nc2ccccc12	-2%	0.28µM*	4.5µM*	-10%	-12%	i
Cc1nnc2c(N3CCN(c4ccccc4F)CC3)nc3ccc(C(=O)c4ccccc4)cc3n12	3%	.	.	0%	.	.
CC1(C)[C@@H](OC(=O)CCC(=O)O)CC[C@]2(C)[C@H]3C(=O)C=C4[C@@H]5C[C@@](C)(C(=O)O)CC[C@]5(C)CC[C@@]4(C)[C@]3(C)CC[C@@H]12	.	.	.	.	7%	i
COc1ccc(S(=O)(=O)Nc2ccc3c(c2)C(=O)N([C@H](C)CO)C[C@H](C)[C@H](CN(C)Cc2ccc(C(=O)O)cc2)O3)cc1	0%	.	.	1%	-1%	i
COc1ccc(S(=O)(=O)N2CCCN(CCC(=O)Nc3cccc(C(F)(F)F)c3)CC2)cc1	0%	?	?	-11%	3%	i
CSc1ccc(-c2nc3cnccn3c2Nc2ccc3c(c2)OCO3)cc1	-36%	4%	11%	5µM*	5%	i
CCCN1CNC(=S)N(c2cccc(C)c2C)C1	5%	10µM*	?	-7%	3%	i
COc1ccc(S(=O)(=O)N2CCOCC2)cc1NC(=O)C1CC(=O)N(c2ccc3c(c2)OCCO3)C1 (stereo not drawn)	9%	.	.	12%	.	i
O=c1[nH][nH]c2c1[C@H](c1ccc(Cl)cc1)O[C@H](C1CCCCC1)C2	.	.	.	.	17%	i
S=C(NCc1ccccc1)Nc1ccncc1	-6%	-11%	14µM*	0%	-18%	i
N#Cc1ccc2c(=O)n(-c3ccccc3)sc2c1	-57%	.	.	-34%	-35%	10µM*
CC1CN(C(=O)COC(=O)c2ccc(N)c([N+](=O)[O-])c2)CC(C)O1 (stereo not drawn)	-74%	16%	-8%	4%	7%	?
COC(=O)COc1c(Cl)cc(Cl)c2ccc(C)nc12	-12%	?	22µM*	3%	-2%	i
CCOc1ccc(NC(=O)CS(=O)(=O)Cc2nc(-c3ccc(C)cc3)oc2C)cc1	-21%	.	.	-30%	.	.
O=S(=O)(c1cccc2cccnc12)N1CCCCC1	-4%	2%	1%	5%	-10%	i
CCN1CNC(=S)N(c2cccc(C)c2C)C1	1%	11µM*	?	-8%	-4%	i
